Assay results from publication PMC4336329 (PLoS ONE, 2015).
In all, about 310,000 compounds went through this assay and about 14,000 (4.5%) showed an effect of 50% or more. The effect is printed as a negative number. The sample as a whole holds a higher share of strong results than the screen did.

Target: human ether-à-go-go-related gene (hERG) potassium channel (human, UniProt Q12809)
Assay: primary screen, population patch clamp on CHO cells stably expressing hERG; higher = less effect of the substance
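Also: peak tail current of the secondary pulse compared with the same well before compound.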

Sequence of human ether-à-go-go-related gene (hERG) potassium channel (Q12809 whole entry, looked up): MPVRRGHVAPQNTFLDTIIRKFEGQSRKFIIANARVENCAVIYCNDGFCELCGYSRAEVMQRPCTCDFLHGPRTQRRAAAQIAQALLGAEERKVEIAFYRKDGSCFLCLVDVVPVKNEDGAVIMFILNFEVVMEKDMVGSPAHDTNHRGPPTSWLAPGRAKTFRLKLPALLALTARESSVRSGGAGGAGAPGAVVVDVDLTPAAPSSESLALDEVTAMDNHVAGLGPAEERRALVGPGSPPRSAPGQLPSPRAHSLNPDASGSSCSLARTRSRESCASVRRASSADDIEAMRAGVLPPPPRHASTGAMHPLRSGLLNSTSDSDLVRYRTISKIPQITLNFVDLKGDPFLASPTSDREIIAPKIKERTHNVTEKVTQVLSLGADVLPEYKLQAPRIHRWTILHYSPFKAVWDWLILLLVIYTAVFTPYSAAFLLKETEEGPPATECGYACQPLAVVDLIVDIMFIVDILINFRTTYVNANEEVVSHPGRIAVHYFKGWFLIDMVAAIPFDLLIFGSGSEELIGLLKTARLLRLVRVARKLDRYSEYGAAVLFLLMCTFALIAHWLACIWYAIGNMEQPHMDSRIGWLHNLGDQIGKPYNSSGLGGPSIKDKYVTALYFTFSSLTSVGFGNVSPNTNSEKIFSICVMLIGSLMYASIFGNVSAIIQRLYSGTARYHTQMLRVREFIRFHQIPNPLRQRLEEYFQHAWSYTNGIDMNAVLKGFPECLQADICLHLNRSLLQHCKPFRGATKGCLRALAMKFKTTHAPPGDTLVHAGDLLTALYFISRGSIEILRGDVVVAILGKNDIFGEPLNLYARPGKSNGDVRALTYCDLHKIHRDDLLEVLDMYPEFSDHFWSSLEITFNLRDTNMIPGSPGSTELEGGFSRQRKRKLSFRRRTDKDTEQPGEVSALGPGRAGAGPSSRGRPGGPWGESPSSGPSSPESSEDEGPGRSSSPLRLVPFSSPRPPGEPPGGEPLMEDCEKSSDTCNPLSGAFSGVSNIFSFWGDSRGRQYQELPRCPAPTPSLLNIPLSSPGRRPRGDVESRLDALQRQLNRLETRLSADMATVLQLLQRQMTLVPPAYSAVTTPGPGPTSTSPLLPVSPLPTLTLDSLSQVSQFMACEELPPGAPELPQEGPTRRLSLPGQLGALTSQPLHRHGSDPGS

First: CC(=O)C(Sc1nc(N(C)C)nc(N(C)C)n1)C(=O)Nc1ccccc1 (stereo not drawn)
Second: CN(C)c1nc(N)nc(-c2nc3ccccc3s2)n1
The “hERG current change (%, negative = inhibition) at 10uM” value of the first is higher: -3.04% for the first, -3.77% for the second.

Going from `CC(NC(=O)C1CCCN(S(=O)(=O)c2cccs2)C1)c1ccccc1` (stereo not drawn) to `O=C(NCC1(c2ccccc2)CCOCC1)c1cccs1`, the “hERG current change (%, negative = inhibition) at 10uM” value rises from 6.73% to 13.9%.

Compared with `COc1cccc2c1OCC(C(=O)OCc1cccnc1)=C2`, `COc1ccc2c(c1)C=C(C(=O)OCc1cccnc1)CO2` is higher in “hERG current change (%, negative = inhibition) at 10uM” value: -17.4% for the first, 3.63% for the second.

Compared with `O=C(OCc1cccnc1)C1=Cc2ccccc2OC1`, `O=C(CNC(=O)c1ccccc1F)OCc1csc(-c2ccccc2)n1` is higher in “hERG current change (%, negative = inhibition) at 10uM” value: -64.9% for the first, 14.6% for the second.

Compared with `COC(=O)C1=C(C)Nc2c(c(=O)n(C)c(=O)n2C)C1c1cccnc1` (stereo not drawn), `CCOC(=O)c1c(CS(=O)(=O)c2ccccc2)n(C)c2cc(Br)c(O)c(CN(C)C)c12` is lower in “hERG current change (%, negative = inhibition) at 10uM” value: -2.61% for the first, -50.4% for the second.

Going from `CCN(CC)C(=O)c1cc2c(=O)c3cc(F)ccc3oc2nc1C` to `CCN(CC)C(=O)c1cc2c(=O)c3cc(Cl)ccc3oc2nc1C`, the “hERG current change (%, negative = inhibition) at 10uM” value falls from -10.8% to -66.1%.

Going from `Cc1nc2oc3ccc(Cl)cc3c(=O)c2cc1C(=O)O` to `Cc1cc(O)c(/C=N/Nc2cccc(Cl)c2)c(=O)o1`, the “hERG current change (%, negative = inhibition) at 10uM” value falls from 19% to 1.55%.

Compared with `CN(CC(=O)Nc1ccccc1C(F)(F)F)C(=O)CCc1nc2sc3c(c2c(=O)[nH]1)CCCC3`, `O=C(Nc1cc2c3c(c1)CC(=O)N3CCC2)c1ccccc1F` is lower in “hERG current change (%, negative = inhibition) at 10uM” value: 7.94% for the first, 0.297% for the second.

Compared with `CCCn1nnc(NC(=O)c2ccc(OC)cc2)n1`, `COc1ccc(NC(=O)C(CC(=O)O)Cc2ccc(Cl)cc2)cc1` (stereo not drawn) is higher in “hERG current change (%, negative = inhibition) at 10uM” value: 2.42% for the first, 11.9% for the second.

First: CCc1nc2ccccc2n1Cc1ccc(F)cc1
Second: Cc1nc2ccccc2c(=O)n1Cc1ccco1
The “hERG current change (%, negative = inhibition) at 10uM” value of the first is higher: -0.73% for the first, -7.41% for the second.

Going from `O=C1c2ccccc2C(=O)N1CCCn1ccnc1` to `O=C1c2ccccc2C(=O)N1CCc1nc2ccccc2c(=O)n1CCCn1ccnc1`, the “hERG current change (%, negative = inhibition) at 10uM” value falls from 17.1% to -62.5%.

First: Cc1nc2ccccc2c(=O)n1CCCn1ccnc1
Second: CCC(c1nc2ccccc2c(=O)n1CCCn1ccnc1)N1C(=O)c2ccccc2C1=O (stereo not drawn)
The “hERG current change (%, negative = inhibition) at 10uM” value of the first is higher: -17% for the first, -38.8% for the second.

First: O=C1c2ccccc2C(=O)N1CCCc1nc2ccccc2c(=O)n1-c1cccnc1
Second: O=C1c2ccccc2C(=O)N1CCCc1nc2ccccc2c(=O)n1CCCn1ccnc1
The “hERG current change (%, negative = inhibition) at 10uM” value of the first is higher: -39.7% for the first, -65% for the second.

Going from `O=C1c2ccccc2C(=O)N1CCc1nc2ccccc2c(=O)n1Cc1ccco1` to `O=C1c2ccccc2C(=O)N1Cc1nc2ccccc2c(=O)n1Cc1ccco1`, the “hERG current change (%, negative = inhibition) at 10uM” value rises from -61.8% to 21.3%.

Compared with `COc1ccc(N2C(=O)c3ccccc3NC2c2ccc(OC)c(CSc3ccccn3)c2)cc1` (stereo not drawn), `CCOc1ccccc1N(CC(=O)Nc1ccc(OC)cc1OC)S(=O)(=O)c1ccccc1` is higher in “hERG current change (%, negative = inhibition) at 10uM” value: 2.62% for the first, 14.6% for the second.

Going from `COc1cc(C(=O)NCCSc2ccc(Cl)cc2)cc(OC)c1OC` to `COc1cc(OC)c(NC(=O)CS(=O)(=O)Cc2nc(-c3ccc(C)cc3)oc2C)cc1Cl`, the “hERG current change (%, negative = inhibition) at 10uM” value rises from -3.08% to 11.5%.

First: CC(OC(=O)C1=COCCO1)C(=O)NC1CCCCC1C (stereo not drawn)
Second: N#C/C(=C\c1c(N2CCC(C(N)=O)CC2)nc2ccccn2c1=O)C(=O)NC1CCCCC1
The “hERG current change (%, negative = inhibition) at 10uM” value of the first is lower: 12.7% for the first, 20.9% for the second.

Going from `Cc1ccc(CNC(=O)COC(=O)c2ccc(Cl)c(N)c2)cc1` to `Cc1ccc(C(=O)c2cn[nH]c2-c2ccccc2O)cc1`, the “hERG current change (%, negative = inhibition) at 10uM” value rises from -3.37% to 14.4%.

Going from `CN(C)C(=O)COC(=O)[C@H](Cc1ccccc1)NC(=O)c1ccco1` to `O=C(Cc1ccccc1)NNC(=O)c1ccccc1C(=O)O`, the “hERG current change (%, negative = inhibition) at 10uM” value falls from 7.23% to -5.66%.

Compared with `Cc1cnc(C(=O)OCC(=O)N2CCN(S(=O)(=O)c3ccc(Cl)cc3)CC2)cn1`, `Cc1noc(C)c1S(=O)(=O)N1CCN(c2ccc(Cl)cc2)CC1` is lower in “hERG current change (%, negative = inhibition) at 10uM” value: 4.81% for the first, -6.26% for the second.

Going from `CCOC(=O)c1c(CSc2cccs2)n(C)c2cc(Br)c(O)c(CN(C)C)c12.Cl` to `CCOC(=O)c1c(CSc2ccsc2)n(C)c2cc(Br)c(O)c(CN(C)C)c12.Cl`, the “hERG current change (%, negative = inhibition) at 10uM” value falls from -68.3% to -84.2%.

Compared with `CCOC(=O)c1c(CN2CCOCC2)n(C)c2cc(Br)c(O)c(CN(C)C)c12.Cl`, `CCOC(=O)c1c(CN2CCOCC2)n(C)c2cc(Br)c(O)c(CN(C)C)c12` is lower in “hERG current change (%, negative = inhibition) at 10uM” value: -26.6% for the first, -27.4% for the second.

Compared with `CCOC(=O)c1c(CN(C)C)n(C)c2ccc(OC(C)=O)cc12.Cl`, `CCOC(=O)c1c(CSc2ccc(C)cc2)n(C)c2cc(Br)c(O)c(CN(C)C)c12.Cl.O` is lower in “hERG current change (%, negative = inhibition) at 10uM” value: -41.3% for the first, -54.9% for the second.

Going from `CCOC(=O)c1c(CN2CCCCC2)n(C)c2cc(Br)c(O)c(CN(C)C)c12` to `CCOC(=O)c1c(CSc2ccccc2)n(C)c2cc(Br)c(O)c(CN(C)C)c12`, the “hERG current change (%, negative = inhibition) at 10uM” value falls from -19% to -68.5%.

Going from `CCOC(=O)c1c(CSc2ccccc2)n(C)c2cc(Br)c(OC)c(O)c12` to `CCOC(=O)c1c(CSc2ccccc2)n(C)c2ccc(O)cc12`, the “hERG current change (%, negative = inhibition) at 10uM” value rises from 16.2% to 21.3%.

Going from `CCOC(=O)c1c(C)n(C)c2cc(Br)c(O)c(O)c12` to `COC(=O)c1cc(O)cc(OC)c1C(=O)c1c(O)cc(C)cc1O`, the “hERG current change (%, negative = inhibition) at 10uM” value falls from 8.12% to 4.87%.

Going from `COc1ccc(C2SCCN2S(=O)(=O)c2ccccc2)cc1` (stereo not drawn) to `COc1ccc(N2CCN(c3nc4ccccn4c(=O)c3/C=C(\C#N)S(=O)(=O)c3ccccc3)CC2)cc1`, the “hERG current change (%, negative = inhibition) at 10uM” value rises from -4.42% to -2.49%.

Compared with `COc1cc(O)oc1C=Nc1ccccc1`, `COc1ccc2c(c1)C(=O)[C@H](O)[C@@H](c1ccc(OC)c(Br)c1)O2` is higher in “hERG current change (%, negative = inhibition) at 10uM” value: -18.3% for the first, 12.9% for the second.

Compared with `CCSc1nnc(-c2cccs2)o1`, `N#Cc1ccc(CSc2nnc(NC(=O)c3ccc(=O)[nH]c3)s2)cc1` is lower in “hERG current change (%, negative = inhibition) at 10uM” value: 10.1% for the first, 3.51% for the second.

First: O=C(c1ccc2snnc2c1)N1CCSCC1
Second: COc1ccc(-c2cc(C)no2)cc1S(=O)(=O)N1CCCCC1
The “hERG current change (%, negative = inhibition) at 10uM” value of the first is higher: 4.21% for the first, 2.3% for the second.

Going from `Cc1ccc(S(=O)(=O)/C(C#N)=C/c2c(N3CCC(C(N)=O)CC3)nc3ccccn3c2=O)cc1` to `N#C/C(=C\c1c(N2CCC(C(N)=O)CC2)nc2ccccn2c1=O)S(=O)(=O)c1ccc(Cl)cc1`, the “hERG current change (%, negative = inhibition) at 10uM” value falls from -55.3% to -70.9%.

First: Cc1ccc(S(=O)(=O)/C(C#N)=C/c2c(N3CCN(Cc4ccccc4)CC3)nc3ccccn3c2=O)cc1
Second: N#C/C(=C\c1c(N2CCC(C(N)=O)CC2)nc2ccccn2c1=O)S(=O)(=O)c1ccccc1
The “hERG current change (%, negative = inhibition) at 10uM” value of the first is higher: 5.58% for the first, -4.45% for the second.

Going from `COc1ccc(CN(C(=O)CNC(=O)c2ccco2)C(C(=O)NC2CCCC2)c2ccco2)cc1` (stereo not drawn) to `COc1ccc2c(CCNC(=O)c3ccco3)c[nH]c2c1`, the “hERG current change (%, negative = inhibition) at 10uM” value rises from -15.9% to -1.53%.

First: COc1ccccc1OCc1nnc(SCC(=O)NCc2ccco2)n1-c1ccccc1
Second: COc1ccc2c(c1OC)C(=O)OC2c1c(O)nc(SC)n(-c2ccccc2)c1=O (stereo not drawn)
The “hERG current change (%, negative = inhibition) at 10uM” value of the first is lower: -9.19% for the first, -2.74% for the second.

First: COc1ccc(N2CCN(CCC3Oc4cc([N+](=O)[O-])ccc4NC3=O)CC2)cc1 (stereo not drawn)
Second: COc1ccc(-c2cc(C)no2)cc1S(=O)(=O)N1CCN(c2ccc([N+](=O)[O-])cc2)CC1
The “hERG current change (%, negative = inhibition) at 10uM” value of the first is higher: -19.1% for the first, -76.2% for the second.

First: CCOC(=O)COc1coc(CN2CCN(c3ccc(F)cc3)CC2)cc1=O
Second: CCc1ccc(-c2cc(C)no2)cc1S(=O)(=O)N1CCN(c2ccc(F)cc2)CC1
The “hERG current change (%, negative = inhibition) at 10uM” value of the first is lower: -19.4% for the first, 7.09% for the second.

Compared with `CS(=O)(=O)c1ccc2nc(NC(=O)c3cc(-c4ccccc4)nn3-c3ccccc3)sc2c1`, `COC(=O)c1ccc(COc2ccccc2/C=C/C(=O)c2ccc(OCC(=O)O)cc2)cc1` is lower in “hERG current change (%, negative = inhibition) at 10uM” value: 8.38% for the first, 3.76% for the second.

First: COc1ccc2c(c1OC)C(=O)OC2c1c(O)n(C2CCCCC2)c(=O)[nH]c1=O (stereo not drawn)
Second: COc1ccc2c(c1OC)C(=O)OC2c1c(O)n(Cc2ccc(F)cc2)c(=O)[nH]c1=O (stereo not drawn)
The “hERG current change (%, negative = inhibition) at 10uM” value of the first is lower: -68.8% for the first, 3.09% for the second.

Compared with `Cc1noc(C)c1S(=O)(=O)N1CCN(c2ccccc2)CC1`, `Cc1noc(C)c1S(=O)(=O)N1CCN(c2ccc([N+](=O)[O-])cc2)CC1` is lower in “hERG current change (%, negative = inhibition) at 10uM” value: -5.33% for the first, -69% for the second.

Going from `Cc1cc(-c2ccc(C)c(S(=O)(=O)N3CCN(c4ccc([N+](=O)[O-])cc4)CC3)c2)on1` to `Cc1cc(-c2ccc(C)c(S(=O)(=O)N3CCN(c4ccc(F)cc4)CC3)c2)on1`, the “hERG current change (%, negative = inhibition) at 10uM” value rises from -67.8% to -8.14%.

Compared with `COc1ccc(-c2cc(C)no2)cc1S(=O)(=O)N1CCN(c2ccccc2F)CC1`, `COc1ccc(-c2cc(C)no2)cc1S(=O)(=O)N1CCN(c2ccccn2)CC1` is lower in “hERG current change (%, negative = inhibition) at 10uM” value: 3.36% for the first, -63.7% for the second.

Compared with `CCc1ccc(-c2cc(C)no2)cc1S(=O)(=O)N1CCN(c2ccccn2)CC1`, `Cc1cc(-c2ccc(C)c(S(=O)(=O)N3CCN(c4ccccn4)CC3)c2)on1` is lower in “hERG current change (%, negative = inhibition) at 10uM” value: 4.29% for the first, -21.2% for the second.
